The values that follow come from PubChem BioAssay (EPA / NIEHS).

Records with an inconclusive call do not appear. The source made the active and inactive calls. The calls were made as follows, unless noted: active = hit-call score of the fitted dose curve at least 0.9, where 1 is the maximum; inconclusive = response in the unintended direction; inactive = score below 0.9.

Experiment [1] can be described thus: ATG_M_19_CIS: Attagene CIS-FACTORIAL HepG2 Assay for M19 Transcription Factor (Internal Marker) (AID 2282939; active = hit-call score of the fitted dose curve at least 0.9, where 1 is the maximum; inactive = score below 0.9). Conditions: HepG2 Attagene CIS-FACTORIAL M19 internal marker reporter; actives raise or lower the signal. The procedure, abridged:
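Signals come from fluorescence of labelled reporter-specific PCR fragments resolved by capillary electrophoresis, following 24 h treatment of HepG2 cells transfected with cis-promoter reporter units; activity was fitted in both directions relative to DMSO.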

Experiment [2] is described as follows: ATG_MRE_CIS: Attagene CIS-FACTORIAL HepG2 Assay for human Metal Responsive Element (MRE) (AID 2282954; active = hit-call score of the fitted dose curve at least 0.9, where 1 is the maximum; inactive = score below 0.9). Conditions: HepG2 MRE cis-reporter transcription, Attagene multiplex; actives raise or lower the signal. The procedure, abridged: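 Measured here is mRNA induction from an MRE cis-element reporter in HepG2 after 24 h, quantified by fluorescence of labelled RT-PCR products on capillary electrophoresis; gain- and loss-of-signal fits use DMSO as baseline.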

For experiment [3], the target named is X-box-binding protein 1 (Homo sapiens) (UniProt P17861). The experiment in a line: ATG_Xbp1_CIS: Attagene CIS-FACTORIAL HepG2 Assay for human X-box Binding Protein 1 (XBP1) (AID 2282972; active = hit-call score of the fitted dose curve at least 0.9, where 1 is the maximum; inactive = score below 0.9). Conditions: HepG2 XBP1 cis-element reporter, Attagene multiplex; actives raise or lower the signal. Put shortly: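 Read-out: fluorescent reporter mRNA fragments resolved by capillary electrophoresis after RT-PCR. Human HepG2 liver cells carried transfected cis-promoter reporter units and were exposed to chemicals for 24 hours. Gain or loss of signal fitted relative to DMSO baseline.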

Experiment [4] concerns the target Hepatocyte nuclear factor 4-alpha (Homo sapiens) (UniProt P41235). The experiment can be described thus: ATG_HNF4a_TRANS: Attagene TRANS-FACTORIAL HepG2 Assay for human Hepatocyte Nuclear Factor 4 alpha (HNF4a) (AID 2282982). Conditions: HepG2 HNF4a transactivation reporter, mRNA readout. The procedure, abridged: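 Endpoint reflects transcriptional activation of a GAL4-UAS reporter by an HNF4a-GAL4 chimera in transfected HepG2 cells, 24 h post-dosing. Fluorescence from RT-PCR products separated by capillary electrophoresis; DMSO baseline.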

Experiment [5] can be described thus: ATG_M_32_TRANS: Attagene TRANS-FACTORIAL HepG2 Assay for M32 Transcription Factor (Internal Marker) (AID 2282984).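 Also: transcript level of a background control reporter unit measured by RT-PCR and capillary electrophoresis.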 Conditions: HepG2 Attagene TRANS M32 internal marker reporter. The procedure, abridged: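 Internal-marker readout from a multiplexed transcription reporter panel. HepG2 cells were transfected with GAL4-UAS reporter units, treated 24 hours, and reporter transcript levels determined by fluorescence after RT-PCR and capillary separation.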

Experiment [6] concerns the target Retinoic acid receptor RXR-alpha (Homo sapiens) (UniProt P19793). The experiment can be described thus: ATG_RXRa_TRANS: Attagene TRANS-FACTORIAL HepG2 Assay for human Retinoid X Receptor alpha (RXRa) (AID 2283012). Put shortly: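 Measures exogenous chimeric NR-GAL4 activity in transfected HepG2 liver cells after 24 h of dosing. Induced reporter mRNA was detected by RT-PCR with capillary electrophoresis, and gain of signal was analysed against DMSO.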

A short description of experiment [7]: ATG_PBREM_CIS: Attagene CIS-FACTORIAL HepG2 Assay for human Phenobarbital-responsive Enhancer Module (PBREM) (AID 2282955; active = hit-call score of the fitted dose curve at least 0.9, where 1 is the maximum; inactive = score below 0.9). Conditions: HepG2 PBREM cis-reporter, Attagene multiplexed transcription; actives raise or lower the signal. Put shortly: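 Endogenous transcription factor activity was read from reporter transcripts in transiently transfected human HepG2 liver cells after 24 h dosing. RT-PCR products were fluorescently labelled, HpaI-cut and sized by capillary electrophoresis; activity fitted bidirectionally against DMSO baseline.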

A short description of experiment [8]: ATG_TGFb_CIS: Attagene CIS-FACTORIAL HepG2 Assay for human Transforming Growth Factor (TGF) (AID 2282967; active = hit-call score of the fitted dose curve at least 0.9, where 1 is the maximum; inactive = score below 0.9). Conditions: HepG2 Attagene CIS TGFb reporter, mRNA transcription; actives raise or lower the signal. Put shortly: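 Bidirectional fitting relative to DMSO gave the endpoint. Underlying data: reporter mRNA from HepG2 cells carrying transiently transfected cis-regulated reporter constructs, harvested 24 h after dosing and analyzed by RT-PCR and capillary electrophoresis.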

Experiment [9] can be described thus: ATG_M_06_TRANS: Attagene TRANS-FACTORIAL HepG2 Assay for M06 Transcription Factor (Internal Marker) (AID 2282983). Conditions: HepG2 Attagene TRANS M06 internal marker reporter. The procedure, abridged: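 Human liver HepG2 cells bearing transiently transfected chimeric NR-GAL4 reporter units were treated with chemicals for 24 h. Total RNA was reverse-transcribed, reporter sequences amplified and labelled, then quantified by capillary electrophoresis. Activity was fitted upward relative to DMSO.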

Experiment [10] can be described thus: ATG_NF_kB_CIS: Attagene CIS-FACTORIAL HepG2 Assay for human Nuclear Factor Kappa B (NF-kB) (AID 2282991; active = hit-call score of the fitted dose curve at least 0.9, where 1 is the maximum; inactive = score below 0.9). Conditions: HepG2 Attagene cis-factorial NF-kB reporter mRNA; actives raise or lower the signal. The procedure, abridged:
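Readout is reporter transcript level, gain or loss versus DMSO, measured 24 h post-dose via RT-PCR, fluorescent labelling and capillary electrophoresis. Human HepG2 liver cells carried transiently transfected CIS reporter constructs reflecting endogenous factors.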

Experiment [11] concerns the target human Retinoid X Receptor beta (RXRb), RXRB (gene 6257) (UniProt P28702). The experiment can be described thus: ATG_RXRb_TRANS: Attagene TRANS-FACTORIAL HepG2 Assay for human Retinoid X Receptor beta (RXRb) (AID 2283013). The procedure, abridged: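 Chimeric receptor-Gal4 activity was assessed in transiently transfected human HepG2 cells after 24 h exposure. Transcripts from GAL4-UAS reporters were quantified by fluorescent RT-PCR and capillary electrophoresis, with DMSO as negative control and baseline.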

Experiment [12] in a line: TOX21_p53_BLA_p2_viability: Viability Assessment in the Tox21 HCT-116 p53 Agonism Beta-lactamase Assay, Phase 2 (AID 2283591).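 Also: compound exposure lasted 16 h at 37 °C; actives lower the ATP signal meaning cytotoxicity.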 Put shortly:
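HCT116 p53-bla cells, 4000/well, dosed after 5 h plating (217-fold dilution of DMSO stocks) and incubated 16 h at 37C. Viability taken as cellular ATP by CellTiter-Glo luminescence after 30 min RT; signal loss marks cytotoxicity.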

In experiment [13] the target is Cellular tumor antigen p53 (Homo sapiens) (UniProt P04637). The experiment in a line: TOX21_p53_BLA_p2_ratio: Tox21 HCT-116 p53 Agonism Beta-lactamase Assay, Ratio, Phase 2 (AID 2283592). The procedure, abridged: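 Cleaved-to-uncleaved substrate ratio (460 vs 530 nm) measured in HCT116 cells with an inducible beta-lactamase reporter linked to p53 activity. Compounds incubated 16 h at 37C before 2 h room-temperature CCF4-AM loading.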

For experiment [14] the target is unchanged. The experiment in a line: TOX21_p53_BLA_p3_ratio: Tox21 HCT-116 p53 Agonism Beta-lactamase Assay, Ratio, Phase 3 (AID 2283596). The procedure, abridged: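 Cells were seeded at 4000/well, rested 5 h at 37C, then dosed with DMSO compound solutions (217-fold dilution) for 16 h. CCF4-AM substrate was loaded for 2 h at room temperature, and the 460/530 nm emission ratio was fitted for gain of signal versus DMSO.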

Experiment [15] is described as follows: TOX21_p53_BLA_p5_viability: Viability Assessment in the Tox21 HCT-116 p53 Agonism Beta-lactamase Assay, Phase 5 (AID 2283600). Put shortly: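 Viability is taken from cellular ATP content, measured by luciferase luminescence in the same wells after the beta-lactamase ratio read. Cells are seeded at 4000 per well and exposed to DMSO-dissolved compounds, diluted 217-fold, for 16 h.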

Experiment [16] concerns the target Cellular tumor antigen p53 (Homo sapiens) (UniProt P04637). The experiment can be described thus: TOX21_p53_BLA_p4_ratio: Tox21 HCT-116 p53 Agonism Beta-lactamase Assay, Ratio, Phase 4 (AID 2283601). The procedure, abridged: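 HCT-116 p53 beta-lactamase reporter cells (4000/well) preincubated 5 h, then compound (217-fold dilution of DMSO stock) for 16 h at 37C. CCF4-AM substrate added 2 h at room temperature; 460/530 nm emission ratio fitted upward versus DMSO.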

The target in experiment [17] is Retinoic acid receptor alpha (Homo sapiens) (UniProt P10276). The experiment can be described thus: ATG_DR5_RAR_CIS: Attagene CIS-FACTORIAL HepG2 Assay for human Retinoic Acid Receptor Alpha (RARE), DR5 submotif (AID 2282934; active = hit-call score of the fitted dose curve at least 0.9, where 1 is the maximum; inactive = score below 0.9). Conditions: HepG2 Attagene cis-factorial RARE DR5 reporter, mRNA; actives raise or lower the signal. Put shortly: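 HepG2 cells transiently transfected with multiplexed reporter units; DR5 cis-element drives reporter through endogenous transcription factors. After 24 h dosing, reporter mRNA quantified by RT-PCR, fluorescent labeling, HpaI digestion and capillary electrophoresis; bidirectional fitting versus DMSO.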

Experiment [18] addresses Hepatocyte nuclear factor 6 (Homo sapiens) (UniProt Q9UBC0). The experiment can be described thus: ATG_HNF6_CIS: Attagene CIS-FACTORIAL HepG2 Assay for human Hepatocyte Nuclear Factor 6 (HNF6) (AID 2282952; active = hit-call score of the fitted dose curve at least 0.9, where 1 is the maximum; inactive = score below 0.9). Conditions: HepG2 Attagene cis-factorial HNF6 reporter transcription; actives raise or lower the signal. The procedure, abridged:
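Endogenous transcription factor activity in human HepG2 liver cells was captured through cis-regulated reporter constructs. After 24 h treatment, reporter mRNA was measured by RT-PCR with capillary electrophoresis, and activity was fitted in both directions relative to DMSO.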

In experiment [19] the target is Cellular tumor antigen p53 (Homo sapiens) (UniProt P04637). The experiment can be described thus: TOX21_p53_BLA_p5_ratio: Tox21 HCT-116 p53 Agonism Beta-lactamase Assay, Ratio, Phase 5 (AID 2283599). Put shortly:
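HCT-116 p53-bla cells (4000/well) plated 5 h, dosed with compound (217-fold DMSO dilution) for 16 h at 37 C; CCF4-AM substrate 2 h at room temperature. Activity is the 460/530 nm emission ratio (405 nm excitation), fitted in gain-of-signal direction versus DMSO.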

The nature of experiment [20]: ATG_GRE_CIS: Attagene CIS-FACTORIAL HepG2 Assay for human Glucocorticoid Response Elements (GRE) (AID 2282947; active = hit-call score of the fitted dose curve at least 0.9, where 1 is the maximum; inactive = score below 0.9). Conditions: HepG2 GRE cis-reporter, Attagene multiplex mRNA; actives raise or lower the signal. The procedure, abridged:
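Fluorescence intensity of reporter-specific cDNA fragments, separated by capillary electrophoresis, provides the signal. Constructs carry cis-regulating promoters in transiently transfected HepG2 liver cells; 24 h incubation; fitting is bidirectional against DMSO.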

human Retinoid X Receptor beta (RXRb), RXRB (gene 6257), sequence (P28702 whole entry, looked up, the tested form may be a part): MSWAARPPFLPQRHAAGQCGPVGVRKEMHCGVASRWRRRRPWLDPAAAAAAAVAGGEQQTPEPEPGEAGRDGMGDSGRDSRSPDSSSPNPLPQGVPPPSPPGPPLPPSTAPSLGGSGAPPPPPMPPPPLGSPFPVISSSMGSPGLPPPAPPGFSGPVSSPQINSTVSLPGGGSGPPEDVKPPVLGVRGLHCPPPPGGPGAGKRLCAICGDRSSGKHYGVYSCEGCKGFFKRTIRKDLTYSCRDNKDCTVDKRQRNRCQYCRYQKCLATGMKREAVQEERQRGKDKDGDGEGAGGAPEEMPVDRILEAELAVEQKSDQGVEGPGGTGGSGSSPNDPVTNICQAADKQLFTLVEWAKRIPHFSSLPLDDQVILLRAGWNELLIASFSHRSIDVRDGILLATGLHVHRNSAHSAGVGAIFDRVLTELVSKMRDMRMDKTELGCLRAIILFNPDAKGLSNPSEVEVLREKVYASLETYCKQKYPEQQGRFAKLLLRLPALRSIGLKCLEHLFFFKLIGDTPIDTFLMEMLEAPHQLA
Hepatocyte nuclear factor 4-alpha (Homo sapiens), sequence (P41235 whole entry, looked up, the tested form may be a part): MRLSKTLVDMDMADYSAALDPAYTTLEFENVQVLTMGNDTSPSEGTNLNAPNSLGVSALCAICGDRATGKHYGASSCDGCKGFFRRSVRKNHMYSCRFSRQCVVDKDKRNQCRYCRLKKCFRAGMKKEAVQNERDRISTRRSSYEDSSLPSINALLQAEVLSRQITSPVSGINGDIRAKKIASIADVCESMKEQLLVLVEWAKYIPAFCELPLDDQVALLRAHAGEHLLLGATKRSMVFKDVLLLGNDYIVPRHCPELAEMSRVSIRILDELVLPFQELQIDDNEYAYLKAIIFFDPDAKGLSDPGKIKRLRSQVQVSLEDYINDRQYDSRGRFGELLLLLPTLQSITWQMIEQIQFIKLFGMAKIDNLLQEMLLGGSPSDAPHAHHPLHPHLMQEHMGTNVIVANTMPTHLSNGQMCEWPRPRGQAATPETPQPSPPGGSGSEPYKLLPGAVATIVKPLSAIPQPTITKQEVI
Retinoic acid receptor RXR-alpha (Homo sapiens), sequence (P19793 whole entry, looked up, the tested form may be a part): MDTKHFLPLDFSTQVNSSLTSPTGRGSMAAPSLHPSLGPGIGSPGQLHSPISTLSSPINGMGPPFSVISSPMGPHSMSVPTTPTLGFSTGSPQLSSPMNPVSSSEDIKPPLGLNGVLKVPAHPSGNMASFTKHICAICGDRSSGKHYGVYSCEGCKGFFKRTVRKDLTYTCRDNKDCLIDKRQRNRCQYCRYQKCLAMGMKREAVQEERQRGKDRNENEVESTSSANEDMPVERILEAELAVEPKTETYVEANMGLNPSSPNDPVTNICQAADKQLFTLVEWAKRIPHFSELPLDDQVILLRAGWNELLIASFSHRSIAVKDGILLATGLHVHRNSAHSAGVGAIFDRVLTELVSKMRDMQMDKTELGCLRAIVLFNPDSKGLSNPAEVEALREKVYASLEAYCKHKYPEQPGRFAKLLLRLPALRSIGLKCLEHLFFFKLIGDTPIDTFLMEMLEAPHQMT
Retinoic acid receptor alpha (Homo sapiens), sequence (P10276 whole entry, looked up): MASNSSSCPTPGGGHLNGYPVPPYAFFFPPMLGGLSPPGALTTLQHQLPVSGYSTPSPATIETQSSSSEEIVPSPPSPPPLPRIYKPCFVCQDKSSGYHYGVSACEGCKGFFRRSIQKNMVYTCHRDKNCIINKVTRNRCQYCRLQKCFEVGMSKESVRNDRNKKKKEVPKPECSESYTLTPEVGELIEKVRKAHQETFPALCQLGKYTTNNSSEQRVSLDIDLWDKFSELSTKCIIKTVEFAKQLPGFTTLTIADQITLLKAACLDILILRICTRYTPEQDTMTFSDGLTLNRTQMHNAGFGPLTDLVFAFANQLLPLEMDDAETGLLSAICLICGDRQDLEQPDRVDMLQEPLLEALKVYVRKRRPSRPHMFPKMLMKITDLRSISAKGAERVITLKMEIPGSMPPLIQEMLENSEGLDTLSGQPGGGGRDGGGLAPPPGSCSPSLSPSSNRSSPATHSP
Cellular tumor antigen p53 (Homo sapiens), sequence (P04637 whole entry, looked up): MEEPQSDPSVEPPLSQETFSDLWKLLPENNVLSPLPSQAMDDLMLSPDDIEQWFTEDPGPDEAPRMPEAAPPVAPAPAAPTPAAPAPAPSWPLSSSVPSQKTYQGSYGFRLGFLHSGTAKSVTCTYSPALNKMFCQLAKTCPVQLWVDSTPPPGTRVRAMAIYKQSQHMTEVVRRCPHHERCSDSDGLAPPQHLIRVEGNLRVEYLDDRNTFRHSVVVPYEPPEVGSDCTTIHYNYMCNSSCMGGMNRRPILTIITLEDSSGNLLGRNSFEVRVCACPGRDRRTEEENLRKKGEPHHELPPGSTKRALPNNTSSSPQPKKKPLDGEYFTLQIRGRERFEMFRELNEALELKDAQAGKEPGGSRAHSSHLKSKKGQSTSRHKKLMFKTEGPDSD
Hepatocyte nuclear factor 6 (Homo sapiens), sequence (Q9UBC0 whole entry, looked up): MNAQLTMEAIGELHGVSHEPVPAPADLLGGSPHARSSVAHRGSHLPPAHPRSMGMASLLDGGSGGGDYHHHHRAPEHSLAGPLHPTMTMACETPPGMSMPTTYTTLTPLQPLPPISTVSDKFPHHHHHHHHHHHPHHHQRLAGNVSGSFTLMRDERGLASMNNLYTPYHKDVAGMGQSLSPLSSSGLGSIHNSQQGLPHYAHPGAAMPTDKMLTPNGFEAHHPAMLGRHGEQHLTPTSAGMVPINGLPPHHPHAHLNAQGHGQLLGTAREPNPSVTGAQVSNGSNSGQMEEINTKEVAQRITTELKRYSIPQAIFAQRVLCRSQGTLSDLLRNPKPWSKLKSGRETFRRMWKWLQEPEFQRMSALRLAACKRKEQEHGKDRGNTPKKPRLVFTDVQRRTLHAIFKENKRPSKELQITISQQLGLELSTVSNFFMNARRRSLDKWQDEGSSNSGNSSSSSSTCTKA
X-box-binding protein 1 (Homo sapiens), sequence (P17861 whole entry, looked up, the tested form may be a part): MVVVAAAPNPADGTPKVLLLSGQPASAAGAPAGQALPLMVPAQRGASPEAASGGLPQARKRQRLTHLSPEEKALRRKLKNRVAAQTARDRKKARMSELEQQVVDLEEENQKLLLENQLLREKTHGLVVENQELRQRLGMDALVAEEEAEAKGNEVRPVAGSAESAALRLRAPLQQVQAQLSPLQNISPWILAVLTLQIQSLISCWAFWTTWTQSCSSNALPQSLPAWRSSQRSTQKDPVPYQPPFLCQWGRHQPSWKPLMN

As for `F[B-](F)(F)F`, the compound was classed as inactive in [1], in [2], in [3], in [4], in [5] and in [6].

As usually defined, the AC50 is the concentration at which the activity in the assay is half-maximal. With `C[C@H]1C[C@H]2[C@@H]3CCC4=CC(=O)C=C[C@]4(C)[C@@]3(F)[C@@H](O)C[C@]2(C)[C@@]1(O)C(=O)CO`, the outcome in experiment [1], in experiment [7], in experiment [8], in experiment [9], in experiment [10] and in [6] was inactive. Further, the result in [11], in [12], in [13], in [14], in experiment [15] and in [16] was inactive. Besides, the AC50 in experiment [2] was 80.1 µM (active).

With `Oc1ccc(Cl)cc1C1CCCC1`, the compound was classed as inactive in experiment [17], in [1], in [7], in [8], in [4] and in experiment [9]. Moreover, the outcome in experiment [5], in experiment [10], in experiment [12], in [13], in experiment [14] and in experiment [19] was inactive. Also, the compound was classed as inactive in [15]. Also, the AC50 in experiment [18] was 55.6 µM (active); in experiment [2], 53 µM (active); in [3], 43.1 µM (active); in [6], 17.6 µM (active); in [11], 3.12 µM (active); in experiment [16], 55.6 µM (active).

With `COC(OC)C(C)c1ccccc1` (stereo not drawn), the call in experiment [17], in experiment [1], in experiment [20], in experiment [18], in experiment [2] and in experiment [8] was inactive. Besides, the compound was classed as inactive in experiment [4], in experiment [9], in [5], in [10], in experiment [6] and in experiment [11]. In addition, the compound was called inactive in experiment [12], in experiment [13], in experiment [14], in experiment [19], in [15] and in experiment [16].

Take `CN1CCCC1`: the result in experiment [17], in experiment [1], in experiment [2], in experiment [7], in experiment [4] and in experiment [9] was inactive. Moreover, the outcome in [5], in experiment [10], in experiment [6], in [12], in [13] and in [19] was inactive.
